# POLI inh: DNA polymerase iota (human) inhibition | AID 588590 | Pol iota fluorescent replication assay, 10 min | actives 1% (n = 390,000) | Q9UNA4 | Potency, µM (series often up to 115 µM), for inactives: top-dose activity, negative = inhibition, actives largely listed as inhibitors
#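 Pol iota at 10 nM preincubated 15 min with compounds at room temperature; reaction started with fluorescent substrate, 50 nM final. Fluorescence read kinetically at 0 and 10 min; buffer-only wells as negative control.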
# WRN helicase inh: inhibitors of human WRN helicase | Q14191 | WRN helicase unwinding, fluorescent forked duplex, kinetic | Potency, µM (series often up to 114 µM), inactives show at the top dose activity change, negative = inhibition, actives largely listed as inhibitors | actives 0.46% (n = 360,000) | AID 651768; note: % is set by controls: 0 for no effect and ±100 for the full control effect; nearly all actives have a fitted effect of over 55% in size
# Target sequence (Q14191 whole entry, looked up): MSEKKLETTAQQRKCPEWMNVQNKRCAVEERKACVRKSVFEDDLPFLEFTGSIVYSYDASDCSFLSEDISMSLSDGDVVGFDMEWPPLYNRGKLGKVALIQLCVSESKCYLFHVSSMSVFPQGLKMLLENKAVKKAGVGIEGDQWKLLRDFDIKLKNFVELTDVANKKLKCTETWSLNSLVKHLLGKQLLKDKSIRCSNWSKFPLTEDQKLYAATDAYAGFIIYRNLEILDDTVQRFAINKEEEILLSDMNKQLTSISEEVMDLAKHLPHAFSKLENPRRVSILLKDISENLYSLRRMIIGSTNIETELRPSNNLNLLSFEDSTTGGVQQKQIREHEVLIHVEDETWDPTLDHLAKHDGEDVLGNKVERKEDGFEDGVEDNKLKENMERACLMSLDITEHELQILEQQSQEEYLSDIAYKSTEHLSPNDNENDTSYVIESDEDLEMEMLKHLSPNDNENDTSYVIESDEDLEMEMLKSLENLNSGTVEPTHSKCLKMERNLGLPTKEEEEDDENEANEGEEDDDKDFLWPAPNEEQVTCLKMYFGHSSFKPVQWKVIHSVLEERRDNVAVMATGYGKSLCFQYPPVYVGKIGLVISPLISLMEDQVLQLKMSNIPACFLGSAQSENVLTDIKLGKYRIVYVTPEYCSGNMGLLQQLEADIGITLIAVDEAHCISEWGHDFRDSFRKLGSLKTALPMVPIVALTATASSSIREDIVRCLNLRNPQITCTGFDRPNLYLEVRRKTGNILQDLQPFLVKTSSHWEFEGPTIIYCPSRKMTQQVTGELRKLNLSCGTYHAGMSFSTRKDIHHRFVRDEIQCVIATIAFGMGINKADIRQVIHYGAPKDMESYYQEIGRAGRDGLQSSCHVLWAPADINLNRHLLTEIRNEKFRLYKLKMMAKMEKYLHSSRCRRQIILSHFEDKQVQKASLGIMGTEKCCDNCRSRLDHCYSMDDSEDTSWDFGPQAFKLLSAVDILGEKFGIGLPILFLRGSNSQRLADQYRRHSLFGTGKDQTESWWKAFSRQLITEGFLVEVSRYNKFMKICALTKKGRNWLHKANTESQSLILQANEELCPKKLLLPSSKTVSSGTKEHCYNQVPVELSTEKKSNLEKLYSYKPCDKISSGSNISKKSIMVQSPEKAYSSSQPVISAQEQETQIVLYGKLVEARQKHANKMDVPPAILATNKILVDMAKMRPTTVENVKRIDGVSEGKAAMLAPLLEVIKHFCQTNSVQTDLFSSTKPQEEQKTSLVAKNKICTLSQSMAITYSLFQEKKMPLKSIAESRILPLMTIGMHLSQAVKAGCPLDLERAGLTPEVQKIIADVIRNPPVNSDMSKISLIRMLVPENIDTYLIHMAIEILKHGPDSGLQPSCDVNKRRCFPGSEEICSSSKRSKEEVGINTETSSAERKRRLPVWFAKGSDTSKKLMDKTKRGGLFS
#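 WRN at 20 nM final was preincubated with compound for 15 min at room temperature; reaction started with 100 nM forked duplex oligonucleotide carrying fluorophore and quencher plus 2 mM ATP (final). Unwinding followed kinetically by red fluorescence (ex 525/em 598 nm).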
# POLK inh: DNA polymerase kappa (human) inhibition; AID 588579; actives 0.53% (n = 400,000); Potency, µM (top dose mostly 107 µM), for inactives: at the highest dose activity, negative = inhibition, hits mostly inhibitors; Q9UBT6; purified Pol kappa, fluorescent DNA synthesis assay, 10 min; note: % is set by controls: 0 for no effect and ±100 for the full control effect
#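 First, compounds were pin-transferred onto 10 nM Pol kappa. After 15 min at room temperature, substrate was added to 50 nM final. Fluorescence was then measured kinetically at 0 and 10 min.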
# L3MBTL1 block: inhibitors of human L3MBTL1; AlphaScreen L3MBTL1–H3K9me1 peptide binding; Potency, µM (series often up to 57.1 µM), for inactives: top-dose activity, negative = inhibition, usual class: inhibitors; actives 0.66% (n = 230,000); note: % is set by controls: 0 for no effect and ±100 for the full control effect; nearly all actives have a fitted effect of over 60% in size
#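 Displacement of a biotinylated histone H3(1-15) peptide monomethylated at Lys9 (75 nM) from L3MBTL1 (50 nM) was measured by AlphaScreen after a 30 min room-temperature compound incubation; cefsulodin titration served as intraplate control.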
# Pol beta inh: blocks human DNA polymerase beta activity. actives 1.3% (n = 340,000). Pol beta primer extension/strand displacement, fluorescence kinetic. P06746. Potency, µM (highest dose often 114 µM), for inactives: at the top dose activity change, negative = inhibition, most hits filed as inhibitors; note: % is set by controls: 0 for no effect and ±100 for the full control effect
#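 Curves were derived by four-parameter Hill fits of normalized qHTS data. The kinetic fluorescent primer-extension read was taken at 0 and 10 min after 50 nM substrate, following a 15 min room-temperature preincubation of 10 nM enzyme with compounds.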
# POLH inh: blocks human DNA polymerase eta activity; Q9Y253; recombinant Pol eta, fluorescent DNA replication assay; Potency, µM (titrated, usually from 114 µM), without a hit: top-dose activity change, negative = inhibition, actives largely listed as inhibitors; actives 1.2% (n = 390,000); AID 588591; note: % is set by controls: 0 for no effect and ±100 for the full control effect
#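 Fluorescent replication assay: 50 nM final substrate added after a 15 min room-temperature compound preincubation with 10 nM enzyme. Signal taken at 0 min and again at 10 min.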
# * hit, by the source's call; ? = inconclusive; . = not tested or not shown; ! = a repeat was not active; [ ] = remark or other dose. Shown are actives, neighbours in structure and some others; about 2.5% of the full set was active somewhere. Calls come from the whole dose curve; as a rule, active = well fitted curve in the direction sought with a large enough effect; inconclusive = small, poorly fitted or top-dose-only effect, or another doubt; inactive = no such curve, though single readings can be large; an effect the other way counts as inactive or inconclusive. Potency is the fitted concentration of half-maximal effect.
SMILES,POLI inh,WRN helicase inh,POLK inh,L3MBTL1 block,Pol beta inh,POLH inh
O=[N+]([O-])c1ccc(N=Nc2c(O)[nH]c3ccc(F)cc23)cc1,28%,-8%,-2%,.,50µM*,?
COc1ccc(NC(=O)CSc2nc(-c3ccccc3)nc3cc(=O)[nH]n23)cc1,?,.,?,.,25µM*,-15%
C=CCN(CC=C)c1cnn(-c2nc3ccccc3[nH]2)c(=O)c1Cl,14%,-2%,-1%,.,0.22µM*,1%
COc1ccc(NC(=O)Cn2nnc(-c3ccccc3NS(=O)(=O)c3ccc(OC)cc3)n2)cc1,18%,-19%[57.1 µM],-7%,19%,9%,-26%
Cc1cc(C(=O)Nc2ccc(S(=O)(=O)Nc3onc(C)c3C)cc2)c(C)o1,?,-24%[57.1 µM],?,.,7%,-16%
COc1cccc(C(=O)Nc2nnc(S(=O)(=O)N3CCCc4ccccc43)s2)c1,41%,.,-9%,.,-18%,50µM*
Cc1ccc(C(=O)c2coc3c2C(=O)C(=O)c2ccccc2-3)cc1,20%,-18%,1%,.,5%,-5%
COC(=O)NCc1c(C)nn(-c2ccccc2)c1-n1cccc1,10%,.,-12%,.,14%,-12%
COc1ccc(CNC(=O)C(C)n2nc(C)n3c(cc4occc43)c2=O)cc1 (stereo not drawn),-15%,-3%,-13%,.,39%,-1%
COc1ccc(NC(=O)Cn2nnc(C(=O)NCCc3ccccc3)c2N)cc1,35µM*,-18%,-34%,5%,25µM*,-26%
COc1ccc(-c2cc(-c3ccc4c(c3)NC(=O)CO4)nc3c2COc2ccc(F)cc2-3)cc1,0%,.,13%,.,30%,1%
Cc1ccccc1NN=Nc1nc2c([nH]1)c(=O)n(C)c(=O)n2C,28%,-26%[57.1 µM],4%,-1%,14%,-2%
CCc1ccc(NC(=O)CSc2nc(NS(=O)(=O)c3ccccc3)cc(=O)[nH]2)cc1,29%,-6%,-7%,?,20µM*,-21%
COc1ccc2nnc(-c3ccccc3)n2n1,89µM*,-15%[11.6 µM],-19%,.,-1%,-2%
O=C1/C(=C\c2ccc(O)c(O)c2)SC(=S)N1Cc1ccccc1,22µM*,11µM*,-24%,.,?,-30%
COc1cc(/C=C2\S/C(=N/S(=O)(=O)c3ccccc3)NC2=O)c([N+](=O)[O-])cc1OC,?,?,-30%,9%,21%,22µM*
CC1(C(=O)NS(=O)(=O)c2cccc(Cl)c2)CCN1C(=O)C1CCCCC1 (stereo not drawn),.,-9%,.,.,.,.
O=C(Nc1ccc(S(=O)(=O)Nc2nccs2)cc1)c1cccc(N2C(=O)c3ccccc3C2=O)c1,71µM*,-26%[57.1 µM],?,-5%,-6%,50µM*
CN(C)C(=O)COC(=O)Cc1ccc(OC(=O)c2ccc(N=C(N)N)cc2)cc1,.,.,4%[19.4 µM],.,.,.
COc1ccccc1CNC(=O)COC(=O)c1cnccn1,?,-9%,3%,8%,67%,-9%
COc1ccc2cc(-c3nc(Cl)c4c5c(sc4n3)CCCC5)c(=O)oc2c1,-17%,.,-20%,.,?,-8%
Cc1ccc(S(=O)(=O)N2CN(Cc3ccco3)c3nc4ccccc4nc32)cc1,9%,-13%,-20%,-3%,-18%,-15%
CS(=O)(=O)N1Cc2ccccc2CC1C(=O)OCC(=O)Nc1ccc2ccccc2c1 (stereo not drawn),?,-35%,?,.,3.2µM*,?
C#CCNC(=O)C1=C[C@@H](c2ccc(C#C)cc2)C[C@@H](OCCCCO)O1,50µM*,-31%,?,.,.,25µM*
Cc1ccc(Cn2c(SCC(=O)NCc3ccc(Cl)cc3)nc3ccsc3c2=O)cc1,18%,.,0%,.,25%,-10%
SMILES,POLI inh,WRN helicase inh,POLK inh,L3MBTL1 block,Pol beta inh,POLH inh
O=C(NN=C1c2ccccc2-c2ccccc21)c1ccccc1Br,?,-3%,-4%,-13%,0.28µM*,-5%
COc1c(O)cc2oc(-c3ccc(O)cc3)cc(=O)c2c1O,-7%,-11%,?,.,?,-8%
COc1ccccc1NC(=O)/C=C\c1ccco1,?,-11%,-35%,.,-18%,?
CCC(C)[C@H](NC(=O)C1CCC(CNC(=O)[C@@H]2CCCN2C(=O)OC(C)(C)C)CC1)C(=O)O (stereo partly drawn),-1%,0%,2%,.,0.22µM*,7%
O=C(COc1ccc2ccccc2c1)NCCn1ccc2ccccc21,16%,-5%,-16%,-2%,0%,-15%
O=C(N=Nc1c(O)[nH]c2ccccc12)c1ccccc1NS(=O)(=O)c1cccs1,-22%,-29%,-29%,2%,26%,-15%
Cc1ccc(C(=O)COC(=O)CCN2C(=O)C3C4CCC(C4)C3C2=O)cc1[N+](=O)[O-] (stereo not drawn),39%,3%,-8%,.,19%,-3%
COc1ccc(-c2nc3ccccc3c(=O)n2CCCN2CCOCC2)cc1,14%,-5%[57.1 µM],-4%,-7%,10%,-3%
CC(C)CCNC(=O)CCS(=O)(=O)c1cccc2nonc12,-8%,-14%,5%,.,27%,-7%
COCCCNc1oc(-c2cccs2)nc1S(=O)(=O)c1ccc(C)cc1,79%,-4%,-3%,6%,40µM*,-19%
Cc1cccc(-n2c(O)c(C=Nc3ccccc3O)c3ccccc3c2=O)n1,?,?,?,-12%,-32%,45µM*
CCOC(=O)c1cnc2c(C)c(-c3ccccc3)[nH]n2c1=O,10%,-3%,-2%,-1%,8%,-18%
O=C(Cc1cccs1)Nc1nnc(-c2ccc(F)cc2)s1,12%,-5%,-9%,6%,12%,-7%
O=C(Nc1nc(-c2ccccn2)cs1)c1cc2ccccc2o1,83%,15%,-1%,20µM*,0%,-4%
O=C(N/N=C1\C(=O)c2cccc3cccc1c23)c1ccc(O)cc1,183%,-20%,-9%,-10%[11.4 µM],5.6µM*,?
COc1cc2c(C(=O)N(C)c3cccc(C(F)(F)F)c3)cn(CC(C)C)c(=O)c2cc1OC,-18%,.,7%,.,9%,-6%
Fc1ccc(N=c2ssnc2Cl)c(F)c1,?,32µM*,-4%,-4%,-4%,-17%
Nc1nc(=S)c2snnc2[nH]1,8%,.,3%,.,.,.
O=C1Nc2ccc(S(=O)(=O)NCc3ccco3)c3cccc1c23,40µM*,-15%[11.6 µM],-43%,.,.,20µM*
CN(C)c1ccc(/C=C(\Cl)c2nc3ccccc3s2)cc1,28%,6%,10%,10µM*,2%,-12%

# Screening data: PubChem BioAssay, National Center for Advancing Translational Sciences (NCATS)
